Results filed as inconclusive are left out. Active and inactive are the calls of the source. The calls were made as follows, unless noted: active = hit-call score of the fitted dose curve at least 0.9, where 1 is the maximum; inconclusive = response in the unintended direction; inactive = score below 0.9.
What was measured:
[1] = TOX21_p53_BLA_p2_viability: Viability Assessment in the Tox21 HCT-116 p53 Agonism Beta-lactamase Assay, Phase 2 (AID 2283591);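 also: actives lower the ATP signal meaning cytotoxicity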
How it was run: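 HCT-116 p53-bla cells (4000/well) rested 5 h at 37C, then received compounds in DMSO (217-fold dilution) for 16 h at 37C, 5% CO2. After the CCF4 read, CellTiter-Glo was added; ATP luminescence was read after 30 min at room temperature.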

[2] = TOX21_p53_BLA_p4_viability: Viability Assessment in the Tox21 HCT-116 p53 Agonism Beta-lactamase Assay, Phase 4 (AID 2283597);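 also: hits lower the luminescence signal meaning cytotoxicity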
How it was run: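 Cells plated, 5 h pre-incubation; DMSO compounds pinned (217-fold dilution); 16 h, 37C/5% CO2; CCF4-AM 2 h RT; CellTiter-Glo 30 min RT; luminescence read.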

[3] = biological target: Cellular tumor antigen p53 (Homo sapiens) (UniProt P04637); assay: TOX21_p53_BLA_p5_ratio: Tox21 HCT-116 p53 Agonism Beta-lactamase Assay, Ratio, Phase 5 (AID 2283599)
Cellular tumor antigen p53 (Homo sapiens), sequence (P04637 whole entry, looked up): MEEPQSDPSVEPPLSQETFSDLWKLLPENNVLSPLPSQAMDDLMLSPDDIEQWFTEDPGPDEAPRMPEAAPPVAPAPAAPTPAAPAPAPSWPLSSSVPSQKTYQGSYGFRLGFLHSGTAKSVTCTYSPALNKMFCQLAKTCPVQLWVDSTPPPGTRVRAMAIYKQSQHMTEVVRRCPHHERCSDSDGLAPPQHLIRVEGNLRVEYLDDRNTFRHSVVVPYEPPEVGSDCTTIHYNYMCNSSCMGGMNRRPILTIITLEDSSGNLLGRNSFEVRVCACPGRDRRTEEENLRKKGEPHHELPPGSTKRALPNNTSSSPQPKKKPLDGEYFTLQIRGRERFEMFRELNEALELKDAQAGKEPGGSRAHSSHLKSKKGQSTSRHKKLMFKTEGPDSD
How it was run: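 HCT-116 cells carrying a p53-inducible beta-lactamase reporter were seeded at 4000 cells/well and dosed after 5 h with compound in DMSO (217-fold dilution). After 16 h at 37C, CCF4-AM substrate was added for 2 h, and the 460/530 nm emission ratio was scored as gain-of-signal versus DMSO.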

[4] = TOX21_p53_BLA_p5_viability: Viability Assessment in the Tox21 HCT-116 p53 Agonism Beta-lactamase Assay, Phase 5 (AID 2283600)
How it was run: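 4000 cells/well; 5 h pre-incubation; DMSO compounds pin-transferred, 217-fold dilution; 16 h, 37C/5% CO2; CCF4-AM 2 h RT; CellTiter-Glo 30 min RT; luminescence.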

[5] = biological target: Cellular tumor antigen p53 (Homo sapiens) (UniProt P04637); assay: TOX21_p53_BLA_p3_ratio: Tox21 HCT-116 p53 Agonism Beta-lactamase Assay, Ratio, Phase 3 (AID 2283596)
How it was run: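 HCT116 p53-bla cells (4000/well) given compound in DMSO (217-fold dilution) after 5 h, incubated 16 h at 37C. CCF4-AM substrate 2 h at room temperature; 460/530 nm emission ratio, gain fitted against DMSO.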

[6] = biological target: Cellular tumor antigen p53 (Homo sapiens) (UniProt P04637); assay: TOX21_p53_BLA_p4_ratio: Tox21 HCT-116 p53 Agonism Beta-lactamase Assay, Ratio, Phase 4 (AID 2283601)
How it was run: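 HCT116 cells carrying an inducible beta-lactamase reporter were plated at 4000 cells/well, rested 5 h, then exposed to compounds in DMSO (217-fold dilution) for 16 h at 37C. CCF4-AM substrate was loaded 2 h at room temperature; 460/530 nm emission ratio scored gain-of-signal versus DMSO.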

[7] = biological target: THRB (gene 7068) (UniProt P10828); assay: TOX21_TRB_BLA_Antagonist_Followup_ratio: Tox21 Thyroid Hormone Receptor beta Antagonism Beta-lactamase (BLA) Follow-Up Assay, Ratio (AID 2283958)
THRB (gene 7068), sequence (P10828 whole entry, looked up, the tested form may be a part): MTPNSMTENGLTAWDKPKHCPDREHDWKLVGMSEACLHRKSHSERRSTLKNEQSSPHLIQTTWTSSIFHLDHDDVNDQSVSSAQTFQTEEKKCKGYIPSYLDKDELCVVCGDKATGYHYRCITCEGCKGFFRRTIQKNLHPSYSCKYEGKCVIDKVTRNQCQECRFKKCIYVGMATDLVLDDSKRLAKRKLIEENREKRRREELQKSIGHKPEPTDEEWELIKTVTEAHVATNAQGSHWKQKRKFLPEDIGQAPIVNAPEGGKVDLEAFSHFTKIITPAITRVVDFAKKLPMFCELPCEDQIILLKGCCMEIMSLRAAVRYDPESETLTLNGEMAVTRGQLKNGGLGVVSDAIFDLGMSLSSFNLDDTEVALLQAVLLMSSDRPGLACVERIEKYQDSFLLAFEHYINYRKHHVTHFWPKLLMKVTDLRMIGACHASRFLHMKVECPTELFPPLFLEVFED
How it was run: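 HEK293T cells with a GAL4-TRb LBD fusion and UAS-bla reporter, 3,000 cells/well in phenol red-free DMEM with 2% charcoal-stripped FBS. Exposed 18 h at 37C to 11 concentrations in triplicate; CCF4 460:530 nm ratio after 2 h, DMSO-referenced.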

[8] = biological target: THRB (gene 7068) (UniProt P10828); assay: TOX21_TRB_COA_Antagonist_Followup_ratio: Tox21 Thyroid Hormone Receptor beta Antagonism through Coactivator Recruitment Follow-Up Assay, Ratio (AID 2283967)
How it was run: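 Cell-free TR-FRET coactivator recruitment with GST-tagged TRβ LBD (5.0 nM) and fluorescein-labeled SRC-2 peptide (200 nM) detected by terbium anti-GST antibody (2 nM). The 520:495 nm emission ratio was normalized to DMSO (0%) and T3 (100%).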

[9] = TOX21_TR_RXR_BLA_Antagonist_Followup_viability: Viability Assessment in the Tox21 Thyroid Hormone Receptor beta Retinoid X Receptor alpha (RXRa) Antagonism Beta-lactamase (BLA) Follow-Up Assay (AID 2283979)
How it was run: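 RXRa-UAS-bla HEK293T cells seeded 2,500/well in phenol red-free DMEM with 2% charcoal-stripped FBS, attached 5 h, then exposed to compounds at 11 concentrations in triplicate for 16 h at 37C/5% CO2. Viability read by CellTiter-Glo ATP luminescence; bidirectional fit versus DMSO.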

[10] = CCTE_Harrill_HTTr_Viability_MCF7: CCTE's 6-hour Cell Viability Assessment for the High-Throughput Transcriptomics (HTTr) Platform, in MCF-7 cells cultured in DMEM + 10% fetal bovine serum, Harrill Lab (AID 2284010; active = hit-call score of the fitted dose curve at least 0.9, where 1 is the maximum; inactive = score below 0.9)
How it was run: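 MCF-7 cells in DMEM + 10% FBS, 384-well, exposed 6 h to an eight-point dilution series. Membrane integrity scored by high-content imaging of propidium iodide exclusion; bidirectional fit versus DMSO.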

[11] = CCTE_Harrill_HTTr_Apoptosis_MCF7: CCTE's 6-hour Apoptosis Assessment for the High-Throughput Transcriptomics (HTTr) Platform, in MCF-7 cells cultured in DMEM + 10% fetal bovine serum, Harrill Lab (AID 2284011; active = hit-call score of the fitted dose curve at least 0.9, where 1 is the maximum; inactive = score below 0.9)
How it was run: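 MCF-7 (DMEM + 10% FBS), 384-well; 8-pt dilution series, 6 h chemical exposure; caspase-3/7 activation via CellEvent Caspase 3/7 Green, HCI; bidirectional fit vs DMSO.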

[12] = CCTE_Harrill_HTTr_CellCount_MCF7: CCTE's Cell Proliferation Assessment for the High-Throughput Transcriptomics (HTTr) Platform, Harrill Lab (AID 2284012);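 also: cells exposed to compound for six hours; intended direction is loss of nuclei count meaning fewer cells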
How it was run: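 MCF7 cells exposed 6 hours to an eight-point dilution series; Hoechst-stained nuclei counted by high-content imaging. Bidirectional curve fitting against DMSO baseline.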

[13] = biological target: PGR (gene 5241) (UniProt P06401); assay: TOX21_PR_BLA_Followup_Antagonist_ratio: Tox21 HEK293 Progesterone Receptor (PR) Antagonism Beta-lactamase Follow-Up Assay, Ratio (AID 2283934)
PGR (gene 5241), sequence (P06401 whole entry, looked up): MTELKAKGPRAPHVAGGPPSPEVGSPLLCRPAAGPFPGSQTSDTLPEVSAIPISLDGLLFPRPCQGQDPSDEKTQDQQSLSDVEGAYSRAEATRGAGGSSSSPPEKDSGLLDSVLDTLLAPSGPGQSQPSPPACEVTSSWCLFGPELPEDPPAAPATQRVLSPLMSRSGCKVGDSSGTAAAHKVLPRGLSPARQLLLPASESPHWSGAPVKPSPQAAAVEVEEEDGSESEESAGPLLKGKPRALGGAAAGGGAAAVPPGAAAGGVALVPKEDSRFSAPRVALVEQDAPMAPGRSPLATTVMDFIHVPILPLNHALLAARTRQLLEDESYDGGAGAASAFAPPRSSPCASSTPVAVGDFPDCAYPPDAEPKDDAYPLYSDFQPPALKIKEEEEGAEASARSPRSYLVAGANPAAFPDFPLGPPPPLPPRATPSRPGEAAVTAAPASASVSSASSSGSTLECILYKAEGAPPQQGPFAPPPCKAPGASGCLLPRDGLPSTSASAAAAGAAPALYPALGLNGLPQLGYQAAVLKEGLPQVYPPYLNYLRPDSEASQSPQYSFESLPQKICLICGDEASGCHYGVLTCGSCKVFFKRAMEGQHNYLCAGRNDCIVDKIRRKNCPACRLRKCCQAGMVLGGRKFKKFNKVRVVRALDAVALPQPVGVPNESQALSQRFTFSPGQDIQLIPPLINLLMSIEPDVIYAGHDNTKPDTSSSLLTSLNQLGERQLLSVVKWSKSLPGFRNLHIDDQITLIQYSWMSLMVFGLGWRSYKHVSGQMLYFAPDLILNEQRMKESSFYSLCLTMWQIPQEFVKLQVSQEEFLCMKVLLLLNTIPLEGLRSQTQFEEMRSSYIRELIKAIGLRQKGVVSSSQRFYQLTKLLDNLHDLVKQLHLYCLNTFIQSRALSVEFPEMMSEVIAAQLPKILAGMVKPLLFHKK
How it was run: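 PR-UAS-bla HEK293T cells, 3,000/well in 2% charcoal-stripped FBS, given compound plus 1nM R5020 agonist for 16 hr at 37C. Beta-lactamase FRET substrate 2 hours, ratio cleaved/uncleaved fluorescence; viability by CellTiter-Glo in same wells.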

[14] = TOX21_PR_BLA_Followup_Antagonist_viability: Viability Assessment in the Tox21 HEK293 Progesterone Receptor (PR) Antagonism Beta-lactamase Follow-Up Assay (AID 2283936);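 also: hits lower the luminescence signal meaning cytotoxicity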
How it was run: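 PR-UAS-bla HEK293T cells (3,000/well, 2% charcoal-stripped FBS) given compound plus R5020 agonist, 16 h at 37C. CellTiter-Glo added after bla read, 30 min at room temperature; luminescence loss indicates cytotoxicity.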

[15] = biological target: PGR (gene 5241) (UniProt P06401); assay: TOX21_PR_LUC_Followup_Antagonist: Tox21 HEK293 Progesterone Receptor (PR) Antagonism Luciferase Follow-Up Assay (AID 2283938);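 also: curve fitted upward as signal gain over DMSO baseline despite antagonist label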
How it was run: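 Cells are grown 5 days in charcoal-stripped-FBS assay medium, plated, left 5 h, then dosed with compound and incubated 16 h. ONE-Glo reagent is added and luminescence read after 30 min.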

[16] = TOX21_PR_LUC_Followup_Antagonist_viability: Viability Assessment in the Tox21 HEK293 Progesterone Receptor (PR) Antagonism Luciferase Follow-Up Assay (AID 2283940)
How it was run: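 HEK293-PR-A-luc cells kept in charcoal-stripped FBS medium were plated 5 h before compound addition, then exposed 16 h at 37C; viability read as cellular ATP by luciferase luminescence, loss of signal indicating cytotoxicity.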

[17] = TOX21_PR_LUC_Followup_Agonist_viability: Viability Assessment in the Tox21 HEK293 Progesterone Receptor (PR) Agonism Luciferase Follow-Up Assay (AID 2283941);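 also: loss of signal means cytotoxicity so actives lower viability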
How it was run: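 HEK293-PR-A-luc cells, kept in 10% charcoal-stripped FBS medium, were treated with compounds for 16 h at 37C. Viability read as cellular ATP by luciferase-coupled luminescence; loss of signal indicates cytotoxicity.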

[18] = TOX21_TRB_BLA_Antagonist_Followup_viability: Viability Assessment in the Tox21 Thyroid Hormone Receptor beta Antagonism Beta-lactamase (BLA) Follow-Up Assay (AID 2283961)
How it was run: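 TRβ-bla HEK293T (human TRβ LBD fused to GAL4 DBD), 3,000 cells/well, 2% charcoal-stripped FBS, phenol red-free medium; 18 h compound exposure, 37C; CellTiter-Glo 30 min RT; luminescence, loss-of-signal readout.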

[19] = biological target: Retinoic acid receptor RXR-alpha (Homo sapiens) (UniProt P19793); assay: TOX21_TR_RXR_BLA_Antagonist_Followup_ratio: Tox21 Thyroid Hormone Receptor beta Retinoid X Receptor alpha (RXRa) Antagonism Beta-lactamase (BLA) Follow-Up Assay, Ratio (AID 2283972)
Retinoic acid receptor RXR-alpha (Homo sapiens), sequence (P19793 whole entry, looked up): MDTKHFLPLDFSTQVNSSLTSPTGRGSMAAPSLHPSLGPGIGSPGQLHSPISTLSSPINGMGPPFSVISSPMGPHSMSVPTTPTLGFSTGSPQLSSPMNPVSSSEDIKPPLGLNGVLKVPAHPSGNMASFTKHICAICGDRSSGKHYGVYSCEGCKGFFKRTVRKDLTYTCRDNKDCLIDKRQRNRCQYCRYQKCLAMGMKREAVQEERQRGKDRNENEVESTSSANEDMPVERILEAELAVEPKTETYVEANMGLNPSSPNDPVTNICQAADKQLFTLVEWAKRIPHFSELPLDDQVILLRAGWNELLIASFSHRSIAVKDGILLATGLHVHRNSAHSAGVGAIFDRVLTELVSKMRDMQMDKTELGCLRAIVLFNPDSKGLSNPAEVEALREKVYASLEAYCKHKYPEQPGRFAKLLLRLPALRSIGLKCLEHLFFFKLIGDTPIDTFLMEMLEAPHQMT
How it was run: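 HEK293T RXRa-bla, 2% charcoal-stripped FBS medium, 16 h compound exposure at 37C, qHTS 11 conc x3. CCF4 FRET ratio ch2/ch1 (460:530), DMSO = baseline, loss-of-signal fit.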

[20] = biological target: Cellular tumor antigen p53 (Homo sapiens) (UniProt P04637); assay: TOX21_p53_BLA_p2_ratio: Tox21 HCT-116 p53 Agonism Beta-lactamase Assay, Ratio, Phase 2 (AID 2283592)
How it was run: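 HCT116 p53-bla; 4000 cells/well; 5 h pre-incubation; cpd in DMSO, 217-fold dilution; 16 h 37C/5% CO2; CCF4-AM 2 h RT; Ex 405, Em 460/530 ratio; DMSO = baseline; positive fitting direction.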

[21] = TOX21_p53_BLA_p3_viability: Viability Assessment in the Tox21 HCT-116 p53 Agonism Beta-lactamase Assay, Phase 3 (AID 2283593)
How it was run: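 HCT-116 cells (4000/well) rested 5 h at 37C, then got DMSO compounds by pin tool (217-fold dilution) for 16 h at 37C, 5% CO2. After the bla read, CellTiter-Glo was added and luminescence read at 30 min, room temperature.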

Measured: AC50

Clc1ccccc1-c1nc(-c2ccncc2)no1
inactive: [1] | [2] | [3] | [4]

COCCOCCOCCOCCO
inactive: [1] | [5] | [3] | [6]

O=C(CCCCCCCCC#CI)Oc1ccccc1
inactive: [7] | [8] | [9]

Cc1ccc(C(C)NC(=O)[C@@H](NC(=O)OC(C)C)C(C)C)cc1 (some centres undefined)
inactive: [10] | [11] | [12]

C[C@@H]1C[C@H]2[C@@H]3C[C@H](F)C4=CC(=O)C(Cl)=C[C@]4(C)[C@@]3(F)[C@@H](O)C[C@]2(C)[C@@]1(O)C(=O)CO
inactive: [13] | [14] | [15] | [16] | [17]

O=[Se](O)O
active: [7] 1.64 µM | [18] 2.02 µM | [8] 31.7 µM | [19] 2.26 µM | [9] 5.16 µM

COC(=O)CCCCC(=O)O
inactive: [20] | [21] | [5]

Cc1ccc2c(c1[N+](=O)[O-])C(=O)c1ccccc1C2=O
active: [20] 22.5 µM | [3] 20.3 µM | [6] 25.7 µM
inactive: [21] | [5] | [2] | [4]

CC1=C(C=O)C(C)(C)CC=C1
inactive: [20] | [21] | [5] | [2] | [3]

[O-][n+]1cccc(CO)c1
inactive: [20] | [21] | [5] | [2] | [3]

CC1=NS(=O)(=O)c2cc(Cl)ccc2N1
inactive: [20] | [21] | [5] | [2] | [3]

CSSc1ccoc1C
active: [5] 40.4 µM
inactive: [20] | [21]

NCCc1ccc(O)c(O)c1
inactive: [20] | [21] | [5] | [2] | [3] | [4]

O=C(O)Cc1cn(-c2ccccc2)nc1-c1ccc(Cl)cc1
inactive: [20] | [21] | [5] | [2] | [3] | [4] | [6]

CC12CCC(CC1=O)C2(C)C (centres undefined)
inactive: [20] | [21] | [5] | [2] | [3] | [4] | [6]

COc1ccc2cc(CCC(C)=O)ccc2c1
inactive: [20] | [21] | [5] | [2] | [3] | [4]

O=C(Cl)c1cc(Cl)cc(Cl)c1
inactive: [20] | [21] | [5] | [2] | [3] | [4]

CCCCCCCCCCCCCCN(C)C
inactive: [20] | [21] | [5] | [2] | [3]

CO[C@@H]1[C@@H](O[C@@H]2O[C@H](C)[C@@H](O[C@H]3C[C@](C)(O)[C@@H](O)[C@H](C)O3)[C@H](N(C)C)[C@H]2O)[C@H](CC=O)C[C@@H](C)[C@H](O[C@H]2CC[C@H](N(C)C)[C@@H](C)O2)/C=C\C=C\C[C@@H](C)OC(=O)C[C@H]1O
inactive: [20] | [21] | [5] | [2] | [3]

COC1[C@@H](O[C@@H]2O[C@H](C)[C@@H](O[C@H]3C[C@@](C)(O)[C@H](OC(=O)CC(C)C)[C@H](C)O3)[C@H](N(C)C)[C@H]2O)[C@@H](CC=O)C[C@@H](C)[C@@H](O)/C=C/C=C/C[C@@H](C)OC(=O)C[C@H]1OC(C)=O (some centres undefined)
inactive: [20] | [21] | [5] | [2]

Cc1c(C)c2c(c(C)c1O)CC[C@@](C)(CCC[C@H](C)CCC[C@H](C)CCCC(C)C)O2
inactive: [20] | [21] | [5] | [2] | [3] | [4] | [6]

N[C@H](CC(=O)O)C(=O)O
inactive: [20] | [21] | [5] | [2] | [3] | [4] | [6]

O=C1NCCN1
inactive: [20] | [21] | [5] | [2]

Cc1c(N)cccc1Cl
inactive: [20] | [21] | [5] | [2] | [3] | [4]

Cc1cccc(C)c1Nc1ncccc1C(=O)O
active: [20] 43.8 µM
inactive: [21] | [5] | [2] | [3] | [4] | [6]

CC(=O)N(CC(O)CO)c1c(I)c(C(=O)NCC(O)CO)c(I)c(C(=O)NCC(O)CO)c1I (centres undefined)
inactive: [20] | [21] | [5] | [2]

NC(=O)c1cccc([N+](=O)[O-])c1
inactive: [20] | [21] | [5] | [2] | [3] | [4]

Source: PubChem BioAssay (EPA / NIEHS)
